Bioassay records from PubChem BioAssay.
KB-V1 MDR tox: kills drug-selected multidrug resistant KB-V1 cells; 400,000 tested, 3.4% active; Potency, µM (doses to about 46.1 µM), most hits filed as cytotoxic; KB-V1 MDR cells viability, CellTiter-Glo, 72 h; note: % is set by controls: 0 for no effect and ±100 for the full control effect; nearly all actives have a fitted effect of over 60% in size
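KB-V1, DMEM (no phenol red) + 10% FBS; cpd pin-transferred, titration series; 72 h, 37 degrees C; CellTiter-Glo, luminescence. Data normalized, curve-fit.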
SW480 rerep: induces DNA re-replication in SW480 colon adenocarcinoma cells; SW480 DNA re-replication, Hoechst DNA content imaging, 48 h; Potency, µM (top dose mostly 46.1 µM), inactives show top-dose re-replication activation, usual class: activators; 340,000 tested, 1.8% active; AID 624297; note: % of control where 0% means no effect; nearly all actives have a fitted effect of over 55% in size
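Compounds, transferred as 23 nL by pin tool, were incubated with cells for 48 hr; DNA content per nucleus was then quantified by Hoechst staining and fluorescence plate imaging.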
KB-3-1 cytotox: KB-3-1 parental cell cytotoxicity; AID 1347075; 400,000 tested, 1.4% active; KB-3-1 viability, CellTiter-Glo ATP luminescence, 72 h; Potency, µM (titrated, usually from 46.1 µM), hits mostly cytotoxic; note: % is set by controls: 0 for no effect and ±100 for the full control effect; nearly all actives have a fitted effect of over 60% in size
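KB-3-1 cells, DMEM (no phenol red) + 10% FBS; compound by pin transfer, 72 h, 37 °C. Readout: CellTiter-Glo luminescence after 10 min. Data normalized, curve-fitted.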
MCF10A rerep: induces DNA re-replication in MCF 10a normal breast cells; MCF 10A DNA re-replication, Hoechst nuclear intensity, 48 h; Potency, µM (doses to about 46.1 µM), without a hit: at the top dose activity, positive = re-replication, most hits filed as activators; 350,000 tested, 2.9% active; note: % of control where 0% means no effect; nearly all actives have a fitted effect of over 50% in size
HT1080 IDH1KD tx: toxicity to HT-1080 IDH1 knockdown cells (counter line); Potency, µM (doses to about 46.1 µM), for the others: at the highest dose activity, negative = toxicity, most hits filed as cytotoxic; AID 686971; HT-1080 IDH1 knockdown viability, ATP luminescence, 48 h; 360,000 tested, 2% active;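 note: 0% = DMSO wells and -100% = cell-free medium wells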
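CellTiter-Glo luminescence after 48 h compound exposure at 37 degrees C of IDH1-knockdown HT-1080 cells in 5% FBS RPMI. %Activity scaled between DMSO wells and cell-free media wells, with curves fitted and assigned curve classes.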
HT1080NT lethal: kills 2HG-producing HT-1080-NT fibrosarcoma cells. 360,000 tested, 1.6% active. Potency, µM (top dose mostly 46.1 µM), for inactives: at the top dose activity, negative = less viability, hits mostly cytotoxic. HT-1080-NT fibrosarcoma viability, CellTiter-Glo ATP luminescence, 48 h;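 note: NT is the 2HG producing partner of a matched IDH1 knockdown line; 0% = DMSO-treated cells and -100% = media-only wells without cells; nearly all actives have a fitted effect of over 55% in size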
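Compounds were tested in concentration-response format on HT-1080-NT cells for 48 hours at 37 degrees C. Cell viability came from CellTiter-Glo luminescence; curves were classified by r2, response magnitude and activity.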
Numbers without * were called inactive; i = inactive; ? = inconclusive; . = not tested or not shown; [ ] = remark or other dose. In the library only some 7.9% were active in any assay of this set; here they are far more common. Calls come from the whole dose curve; as a rule, active = well fitted curve in the direction sought with a large enough effect; inconclusive = small, poorly fitted or top-dose-only effect, or another doubt; inactive = no such curve, though single readings can be large; an effect the other way counts as inactive or inconclusive. Potency is the fitted concentration of half-maximal effect.

SMILES	KB-V1 MDR tox	SW480 rerep	KB-3-1 cytotox	MCF10A rerep	HT1080 IDH1KD tx	HT1080NT lethal
CC1CCCN(C(=O)c2ccc(NC(=O)CC3SC(N4CCCC4)=NC3=O)cc2)C1 (stereo not given)	?	-5%	i	-2%	3%	0%
Cc1ccc(-c2nnn(CC(=O)N(CC(=O)NCC3CCCO3)c3ccc(F)c(Cl)c3)n2)o1 (stereo not given)	15µM*	-4%	i	-3%	-6%	2%
COCCNC(=S)NN=C1CCCCC1	i	18µM*	i	3%	-13%	-15%
CN(Cc1ccccc1)C(=O)c1ccccc1C(=O)O	i	-16%	i	-2%	14%	5%
COc1ccc(/C=N/NC(=O)C(C)Sc2ccccn2)cc1[N+](=O)[O-] (stereo not given)	i	-19%	i	-24%	16%	0%
C(=C\c1cccs1)/c1ccccn1	i	.	?	.	.	.
Cc1ccc(C)c(NC(=O)CN(C)C(=O)CN2C(=O)C3CCCCC3C2=O)c1 (stereo not given)	i	-99%	i	7%	-3%	6%
Cc1cc(C)n2c(Nc3c(C)cccc3C)c(-c3ccccn3)nc2n1	?	.	?	.	18µM*	?
Cc1c(Cl)c(=O)oc2cc(OCC(=O)NCc3cccs3)ccc12	i	2%	i	2%	13%	15%
CN1/C(=C\C(=O)c2cccs2)Sc2ccccc21	?	15µM*	i	18µM*	?	?
CC(O)(c1ccc(F)c(F)c1)c1nc(-c2ccc(F)c(Cl)c2)cs1 (stereo not given)	i	.	i	.	?	33µM*
COc1cccc(C2CC(=O)Nc3cc4c(cc32)CCC4)c1 (stereo not given)	5.8µM*	8.2µM*	7.3µM*	5.2µM*	26µM*	23µM*
Cn1c(SCC(=O)Nc2ccccc2)nc2c([nH]c3ccccc32)c1=O	i	-12%	i	18µM*	-3%	-4%
Cc1[nH]c2ccccc2c1C(=O)CCl	?	13µM*	i	10µM*	?	?
ClC(Cl)(c1nnnn1-c1ccccc1)c1nnnn1-c1ccccc1	i	13µM*	i	?	6.5µM*	?
Cn1c(SCC(=O)N2CCCc3ccccc32)nnc1-c1cccs1	i	-2%	i	0%	4%	0%
C/C(=N/NC(=O)CN(c1ccccc1)S(=O)(=O)c1ccccc1)c1ccccc1O	i	16µM*	?	-1%	?	?
CCOC(=O)C1=C(C)NC(=O)NC1c1ccc(NC(C)=O)cc1 (stereo not given)	i	4%	i	0%	-4%[9.24 µM]	-9%
COc1cc2nc(CN(C)Cc3nc4ccccc4c(=O)[nH]3)[nH]c(=O)c2cc1OC	i	16µM*	i	?	7.1µM*	18µM*
Cc1onc(-c2c(F)cccc2Cl)c1C(=O)Nc1cccc(Cn2cccn2)c1	21µM*	4%	i	-8%	7%	8%
COc1ccc(/C=N/NC(=O)c2sccc2C)c2ccccc12	i	?	i	12µM*	-16%	-19%
COc1cccc(CNC(=O)[C@H](CCSC)NC(=O)N2CCn3c2nc2ccccc23)c1	i	-16%	i	0%	-21%	-2%
Cc1ccc(OCc2nnc(SCC(=O)Nc3nccs3)n2-c2ccccc2)cc1C	i	0%	i	0%	10%	11%
NS(=O)(=O)c1ccc(CCNC(=O)CSc2ccsc2[N+](=O)[O-])cc1	i	-19%	i	-4%	-10%	2%
CC1=NOC(=O)/C1=C\c1ccc(-c2ccc(Br)cc2C(=O)O)o1	?	-1%	i	13%	3%	2%
SMILES	KB-V1 MDR tox	SW480 rerep	KB-3-1 cytotox	MCF10A rerep	HT1080 IDH1KD tx	HT1080NT lethal
CCOC(=O)Nc1ccc2nc(Sc3ccc(Cl)cc3)sc2c1	i	16µM*	i	?	?	?
Cc1[nH]n(-c2ccccc2)c(=O)c1C(=O)c1ccccc1	?	-136%	?	?	?	-22%
CCCC(=O)OCCNc1cc(Sc2nc3ccccc3[nH]2)c2nonc2c1[N+](=O)[O-]	i	?	?	?	?	21µM*
COc1ccccc1C(=O)NCCC(=O)Nc1cccc(C)n1	i	7%	?	1%	-2%	7%
COc1ccc(/C=C/C(=O)OCC(=O)N2CCCC2)c(OC)c1	12µM*	-3%	i	2%	20%	10%
Cc1ccc2cc(CN(Cc3ccco3)C(=O)c3cccs3)c(=O)[nH]c2c1	5.2µM*	15µM*	?	2.6µM*	5.8µM*	4.6µM*
CN(Cc1ccccc1)C(=O)c1cccc(NC(=O)Cc2ccc(NC(=O)C3CCN(C(=O)c4ccccc4)CC3)cc2)c1	i	-83%[9.22 µM]	i	3%	8%	7%
Cc1cc[n+](CC(=O)c2ccc(F)cc2)c2ccccc12	i	.	i	.	.	.
CC1=C(C)/C(=N\OC(=O)/C=C/c2ccccc2)C=CC1=O	i	?	i	?	-3%	-2%
NC1=C(Br)C(=O)c2ncccc2C1=O	3.7µM*	8.2µM*	2.6µM*	0.52µM*	3.3µM*	3.3µM*
COc1ccc(CCNC(=O)c2cc(-c3ccncc3)nc3c(Cl)cccc23)cc1OC	23µM*	-7%	i	5%	1%	-8%
O=C(NC1CCN(C(=S)Nc2ccc(Cl)cc2)CC1)c1ccco1	i	-12%	i	-2%	-9%	-9%
COc1ccc(S(=O)(=O)N2CCC(C)CC2)cc1N(C)S(=O)(=O)c1ccccc1	.	?	.	3%	6%	6%
CN(C)C(=O)c1cccc(-c2cc(NC=O)c3ncc(-c4ccc(F)cc4)n3c2)c1	21µM*	.	?	.	?	?
CCOc1ccc(NS(=O)(=O)c2ccc(C(=O)NCC(c3cccs3)N3CCOCC3)cc2)cc1 (stereo not given)	i	-8%	i	-1%	-11%	-5%
COc1ccc2nc(SCC(=O)N(C)C3CCCCC3)c(C#N)cc2c1	15µM*	?	i	6%	-1%	9%
CCCCC1=NN(C(=O)c2cocc2C)C(O)(C(F)(F)F)C1 (stereo not given)	i	7.3µM*	i	?	-26%	4%
CN(Cc1cc(Br)cc(Br)c1N)C1CCCCC1	.	?	.	27µM*	.	.
CCCCc1cc(=O)oc2cc(OCc3cc(OC)c(OC)c(OC)c3)c(Cl)cc12	i	27%	i	10µM*	-23%	-29%
